Compound activity from PubChem BioAssay.
PINK1 expr mod: PINK1 expression modulation; PINK1 immunofluorescence, high-content cytometry, 24 h; Potency, µM (top dose mostly 76.6 µM), for inactives: top-dose activation (PINK1 increase), usual class: activators; actives 0.2% (n = 410,000); AID 624263; active = well fitted activation curve with a large enough effect; inconclusive = small, poorly fitted or top-dose-only effect; cell line not stated here; also: % of control where 0% means no effect; nearly all actives have a fitted effect of over 65% in size
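Stable cell line, 250 cells/well, 12 h attachment; compounds pinned at 5 concentrations, 24 h; CCCP control. Fixed with nuclear dye, primary antibodies 12 h at 10 degrees C, secondary plus cell stain; laser-scanning cytometer read.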
KB-V1 cytotox: kills drug-selected multidrug resistant KB-V1 cells; actives 3.4% (n = 400,000); KB-V1 MDR cells viability, CellTiter-Glo, 72 h; Potency, µM (series often up to 46.1 µM), actives largely listed as cytotoxic; AID 1347076; also: % is scaled to controls: 0 for no effect and ±100 for the full control effect; nearly all actives have a fitted effect of over 60% in size
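In this primary screen, KB-V1 cells overexpressing P-gp are incubated with library compounds (lowest to highest concentration) for 72 h at 37 degrees C before a luminescent ATP viability read.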
KB-3-1 tox: KB-3-1 parental cell cytotoxicity. AID 1347075. actives 1.4% (n = 400,000). Potency, µM (doses to about 46.1 µM), usual class: cytotoxic. KB-3-1 viability, CellTiter-Glo ATP luminescence, 72 h; also: % is scaled to controls: 0 for no effect and ±100 for the full control effect; nearly all actives have a fitted effect of over 60% in size
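Cells are dispensed, compounds pinned in, plates held at 37 °C for 72 h, then CellTiter-Glo is added and luminescence read after 10 minutes. Cell line: parental KB-3-1 in phenol-red-free DMEM, 10% FBS.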
MCF10A rereplic: DNA re-replication induction in MCF 10a cells; MCF 10A DNA re-replication, Hoechst nuclear intensity, 48 h; actives 2.9% (n = 350,000); Potency, µM (doses to about 46.1 µM), for the others: top-dose activity, positive = re-replication, most hits filed as activators; also: % of control where 0% means no effect; nearly all actives have a fitted effect of over 50% in size
PTAP TSG101 blk: blocks PTAP/TSG101 interaction to inhibit HIV-1 budding. Q99816. Fluorescence polarization, FITC-PTAP peptide / Tsg101 binding. Potency, µM (series often up to 115 µM), inactives show top-dose activity change, negative = inhibition, actives largely listed as inhibitors. 340,000 tested, under 10 active. AID 493005; active = well fitted inhibition curve with a large enough effect in the main read-out, with a control signal flat, not every such curve was filed as active; inconclusive = small, poorly fitted or top-dose-only effect, or effect the other way, or a change in a side signal; inactive = no such curve, though single readings can be large or run the other way; also: % of control where 0% means no effect
Target sequence (Q99816 whole entry, looked up): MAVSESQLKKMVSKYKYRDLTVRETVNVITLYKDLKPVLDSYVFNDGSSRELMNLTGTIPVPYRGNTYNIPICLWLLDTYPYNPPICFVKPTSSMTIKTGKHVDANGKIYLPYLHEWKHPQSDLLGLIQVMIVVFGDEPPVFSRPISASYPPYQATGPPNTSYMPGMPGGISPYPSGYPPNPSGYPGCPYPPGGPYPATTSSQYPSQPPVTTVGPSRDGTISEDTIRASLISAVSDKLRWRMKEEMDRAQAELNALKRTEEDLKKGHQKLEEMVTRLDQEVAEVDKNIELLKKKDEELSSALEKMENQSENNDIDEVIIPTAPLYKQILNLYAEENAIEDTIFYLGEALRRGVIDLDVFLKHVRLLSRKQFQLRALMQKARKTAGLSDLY
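Tsg101 binding domain (10 uM final) was mixed with compound and a FITC-labeled PTAP peptide (50 nM final) in HEPES pH 7.5 buffer with NaCl, Tween 20, EDTA and TCEP; fluorescence polarization was read after 20 min at r.t.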
SW480 rerep: induces DNA re-replication in SW480 colon adenocarcinoma cells | actives 1.8% (n = 340,000) | Potency, µM (series often up to 46.1 µM), for the others: at the top dose re-replication activation, hits mostly activators | SW480 DNA re-replication, Hoechst DNA content imaging, 48 h | AID 624297; also: % of control where 0% means no effect; nearly all actives have a fitted effect of over 55% in size
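Hoechst fluorescence of nuclei (405 nm excitation, 500-530 nm emission) measured by plate-scanning imager after 48 hr compound exposure at 37 C; re-replication scored as increased number of nuclei with elevated intensity.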
The depositor's hits bear a star; i = inactive; ? = inconclusive; nt = not tested or not shown; [ ] = dose if it differs, or a comment. Hits are enriched below; roughly 6.8% of the tested compounds scored in any of these assays. Unless noted, calls follow the shape of the dose curve; as a rule, active = well fitted curve in the direction sought with a large enough effect; inconclusive = small, poorly fitted or top-dose-only effect, or another doubt; inactive = no such curve, though single readings can be large; an effect the other way counts as inactive or inconclusive. Potency is read from the fitted curve at half-maximal effect.

SMILES	PINK1 expr mod	KB-V1 cytotox	KB-3-1 tox	MCF10A rereplic	PTAP TSG101 blk	SW480 rerep
COc1ccccc1NC(=O)c1ncoc1-c1ccco1	3%	i	i	nt	nt	nt
COc1cccc(CNC(=O)C(=O)NCC(c2ccco2)S(=O)(=O)c2ccccc2)c1 (centres undefined)	0%	nt	nt	nt	nt	nt
COc1ccccc1-n1cnc(N)c1C(C)=O	2%	i	i	-10%	-4%	11%
Cc1ccccc1C(=O)n1nc(-c2ccco2)nc1NCc1cccs1	2%	i	i	nt	nt	nt
Cc1onc(-c2ccccc2Cl)c1C(=O)Nc1sc2c(c1C#N)CCC2	nt	?	i	?	0%	-13%
Clc1ccc(Cl)c(OCCCCNCc2ccccc2)c1	2%	i	i	24%	-1%	6%
COc1ccccc1OCC(=O)Nc1cc(S(=O)(=O)N2CCCCC2)ccc1N1CCCCC1	0%	i	i	?	5%	3%
O=C(COc1ccc(Cl)cc1)N1CCN(c2ccc([N+](=O)[O-])c(N3CCCCC3)c2)CC1	2%[38.3 µM]	i	i	-1%	-7%	4%
CCCCOc1ccc(C(=O)Nc2ccc3c(c2)CCCN3C(=O)c2cccs2)cc1	3%	?	?	nt	nt	nt
CN(C)CCNc1cccc2sc3ccc(O)cc3c(=O)c12	-1%	23µM*	16µM*	nt	nt	nt
CCc1ccccc1NC(=O)Cn1cccc1C1=NC(c2ccccc2)CO1 (centres undefined)	?	?	i	19%	-2%	?
CCc1cc2c(cc3c(=O)n(CC(=O)NCc4cc(Br)ccc4OC)ncn32)s1	2%	nt	nt	nt	nt	nt
Cc1c(-c2cccc(Cl)c2)nc2ccccc2c1C(=O)OC/C(O)=C(\C#N)c1nc2ccccc2[nH]1	7%	i	?	5.2µM*	-2%	?
Cc1ccc(S(=O)(=O)N2CCCCC2)cc1NC(=O)CCOc1ccccc1	1%	?	i	6%	-1%	10%
N#Cc1ccccc1Cn1cc(/C=C/[N+](=O)[O-])c2ccccc21	-3%	?	?	4.1µM*	0%	?
CN1CC=C2C(C#N)=C(N)C(C#N)(C#N)C(c3cccc(Cl)c3Cl)C2C1 (centres undefined)	14µM*	21µM*	i	?	-18%	6%
O=C(Nc1ccc(N2CCN(C(=O)c3ccccc3)CC2)cc1)c1ccc([N+](=O)[O-])o1	4%	?	i	?	-4%	-15%
Cc1cc(C)c(S(=O)(=O)N2CCCOC2CNC(=O)C(=O)NCc2cccs2)c(C)c1 (centres undefined)	2%	18µM*	i	-8%	-11%	20%
CC(C)c1ccc(NC(=O)[C@H](NC(=O)[C@@H]2Cc3ccccc3CN2)c2ccccc2)cc1	?	i	i	21µM*	-1%	?
COC1=C(Nc2ccc(OC)cc2)C(=O)c2ccccc2C1=O	?	?	i	?	1%	23µM*
COc1cc(NC(=O)CCC2CCCC2)cc(-n2cnnn2)c1	3%	21µM*	i	-6%	-2%	-7%
COCCCNC(=O)Cn1c(=O)n(-c2ccccc2)c(=O)c2c1c1cc(OC)ccc1n2C	0%	i	i	nt	nt	nt
COc1ccc(OCCN2CCC(C(=O)NC(c3ccc(F)cc3)c3ccc4ccccc4n3)CC2)cc1 (centres undefined)	3%	i	?	nt	nt	nt
CC1=Nc2cc(C(=O)NCCc3ccccc3)ccc2Sc2c(C)ccc(C)c21	-1%	0.41µM*	0.65µM*	nt	nt	nt
COc1ccc(-c2cc(=S)ss2)cc1	nt	nt	nt	5%	nt	-4%
SMILES	PINK1 expr mod	KB-V1 cytotox	KB-3-1 tox	MCF10A rereplic	PTAP TSG101 blk	SW480 rerep
O=C1CC(SC(=NCc2ccc3c(c2)OCO3)Nc2ccccc2)C(=O)N1c1ccccc1 (centres undefined)	12%	i	i	?	-1%	2%
O=C(CC(=O)c1ccccn1)c1ccccc1	-1%	13µM*	?	-5%	-2%	?
Cc1ccsc1/C=N\NC(=O)c1n[nH]c2c1CCC2	11%	4.6µM*	3.3µM*	8.2µM*	-1%	13µM*
CN(CCOc1ccc(Cl)cc1)Cc1cccc(S(=O)(=O)N(C)C)c1	0%	7.3µM*	21µM*	?	-2%	-4%
CCN(CC)S(=O)(=O)c1ccc(-c2nnc(SC)o2)cc1	?	15µM*	i	3%	-7%	1%
O=C(COc1ccc(C(=O)c2ccccc2)cc1)NCc1ccc(F)cc1	2%	?	?	4.1µM*	-3%	7.3µM*
CCc1ccc(CN2C(=O)c3ccccc3C2C(=O)NCCc2ccc(OC)c(OC)c2)cc1 (centres undefined)	0%	nt	nt	nt	nt	nt
CC(C)Cc1c2c([nH]c(=S)c1C#N)CCCC2	0%	?	i	3%	1%	13µM*
CCCCc1c(-c2ccccc2OC)ncn1CCc1ccc(OC)cc1	?	9.2µM*	?	nt	nt	nt
C(=Cc1c[nH]c2ccccc12)c1nccc2ccccc12	2%	?	?	1.6µM*	13%	6.5µM*
CCCS(=O)(=O)c1ncc(Cl)c(C(=O)Nc2c(C(=O)c3ccccc3)oc3ccccc23)n1	1%	i	i	nt	nt	nt
CCOc1cccc(C2c3[nH]c4ccccc4c3CCN2C(=O)CSc2ccccc2)c1 (centres undefined)	6%	nt	nt	nt	nt	nt
Cc1c(C(=O)N2CCN(Cc3ccccc3)CC2)sc2ncnc(N3CCOCC3)c12	0%[38.3 µM]	18µM*	i	8%	-8%	0%
CCc1cnc2c(c1SCC(=O)Nc1ccc(Cl)cc1)c(=O)n(C)c(=O)n2C	5%	i	i	nt	nt	nt
N#CC1=C(N)NC(SCC(=O)c2ccc(Br)cc2)=C(C#N)C12CCCCC2	?	16µM*	?	?	0%	?
COc1ccc(Oc2ncc3nc(-c4cccs4)c(=O)n(Cc4cccs4)c3n2)cc1	2%	nt	nt	nt	nt	nt
CCCCOC(=O)c1sc2nc(C)cc(C)c2c1N	4%	i	i	?	0%	?
O=C1C2C3C=CC(C4CC34)C2C(=O)N1CCc1ccccc1 (centres undefined)	0%	18µM*	i	-42%	0%	-98%
COc1ccccc1CNc1ncnc2ccc(-c3ccoc3)cc12	-1%	nt	nt	nt	nt	nt
O=C(C1CC1)N1c2ccccc2Sc2ccccc21	5%	?	21µM*	?	0%	?
C[n+]1ccc(/C=C/c2ccc(C=S)cc2)c2ccccc21	45µM*	i	?	nt	nt	nt
